Compound activity deposited in PubChem BioAssay by ICCB-Longwood Screening Facility, Harvard Medical School.
CapD inh = Bacillus anthracis CapD inhibitors, primary screen, biochemical, fluorescence intensity | AID 492967, 2010 | CapD gamma-glutamyltranspeptidase (Bacillus anthracis Ames Ancestor) | purified CapD enzyme, fluorescence intensity read-out; stronger effect = lower value | z-score (test concentration not listed) | 140,000 compounds, 0.23% hits; in the data active means z-score mostly below about -2.9, no sharp cut-off; inactive means mostly above about -1.9
The depositor's hits bear a star. This is one part of a sample in which hits are shown more often than they occur.

SMILES	CapD inh
CN1C(=O)/C(=C\C(=O)c2cccs2)c2ccccc21	-0.22
COc1cccc(NS(=O)(=O)c2ccc3[nH]cc(C(=O)N4CCCCC4)c(=O)c3c2)c1	-0.33
Cc1nn(CCCC(=O)NCC2CCCO2)c(=O)c2cc3sccc3n12 (configuration not stated)	-1.1
Cc1ccc(Sc2ccc(C(=O)O)cc2NC=O)cc1	0.1
COc1ccc(/C=C2/CC(C(C)(C)C)C/C(=C\c3ccc(OC)cc3OC)C2=O)c(OC)c1 (configuration not stated)	0.63
O=C1CC(=O)c2ccc3c4c(ccc1c24)C(=O)CC3=O	-5.1*
N#CC(=C1CCCCC1)c1nc2ccccc2s1	0.07
O=C(O)CC(C(=O)O)N1C(=O)/C(=C/c2ccc(Cl)cc2)SC1=S (configuration not stated)	-1
Cc1cc(=O)oc(C)c1C(=O)NCc1c(F)cc(F)cc1F	-5.9*
O=C(OCCc1ccsc1)N1CCN(Cc2ccccc2OCc2ccccc2)CC1	-0.12
c1ccc(Cc2nc(-c3ccccc3)no2)cc1	-0.25
O=S(=O)(c1ccccc1)C(Cc1ccc(F)cc1)c1ccco1 (configuration not stated)	-0.52
CC(=O)N1CCN(Cc2nc3ccc(NC(=O)Cn4nc(C)c5ccccc5c4=O)cc3n2C)CC1	0.15
CCC(CC(C)C)CC(C)C1CCC2C3CC=C4CC(OC(=O)c5cccnc5)CCC4(C)C3CCC12C (configuration not stated)	0.8
O=S(=O)(c1cc(Cl)sc1Cl)N1CCN(c2ccc(F)cc2)CC1	0.42
NS(=O)(=O)c1ccc(-n2cccc2C=Nn2cnnc2)cc1	-1.8
COc1ccc(/C=N/n2c(C)nnc2-n2nc(C)cc2C)cc1O	-0.8
N#CC1=C(c2ccc(Cl)cc2)COC1=O	2.9
COc1ccc(N2C(=O)C(O)=CC2(OC)c2ccccc2)cc1 (configuration not stated)	-4.5*
CCN1C(=O)/C(=C\c2ccc(OC)cc2)C(C(=O)OC)=C1C	-4.9*
COc1ccc(CCNC(=O)CCn2c(SCc3cc(=O)n4ccccc4n3)nc3ccccc3c2=O)cc1OC	-0.37
CN(C)c1ccc(C=C(C#N)C#N)cc1	-0.06
O=C(c1ccc(S(=O)(=O)NC2CCCc3ccccc32)s1)N1CCCC1 (configuration not stated)	0.57
CCN1CC(O)=C(c2ccccc2)C1=N	0.61
CC(=O)N1c2nonc2N(C(C)=O)c2nonc21	-11*
SMILES	CapD inh
O=C(Nc1ccccc1)OC1CS(=O)(=O)CC1N1CCOCC1 (configuration not stated)	-0.39
Cc1ccc(N=Cc2c(O)[nH]c(=S)[nH]c2=O)cc1	0.93
CC(C)Nc1cnn(C23CC4CC(CC(C4)C2)C3)c(=O)c1Cl	0.11
CN(C)/C=C/C(=O)c1ccsc1	-6.3*
Cc1nnc(NC(=O)c2cccc(Cl)c2)s1	0.02
O=C(Nc1ccc(Oc2ccc(Cl)cc2)c(Cl)c1)c1cc(Br)cc(Br)c1O	4.5
Cc1ccc(-n2ccnc(SCC(=O)NCc3ccco3)c2=O)cc1C	15
CCN1CCN(Cc2ccc(NC(=O)Cn3ncc4c3-c3ccccc3OC4)cc2)CC1	0.18
c1csc(-c2noc(CNC3Cc4ccccc4C3)n2)c1	-1.1
O=C(Cn1c(=O)n(CCc2ccccc2)c(=O)c2ccccc21)Nc1ccc(Cl)cc1	0.53
O=c1[nH]c(=S)[nH]c(O)c1N=Nc1ccc(O)cc1	-3.9*
CC(=O)Nc1cccc2nc(C)sc12	-0.095
O=C1NC(=S)NC(=O)C1=C/C=C/c1ccco1	-11*
O=C(c1cccs1)N1CCSC1=S	-4.8*
O=C(CSc1nnc2c(n1)-c1cccc3cccc-2c13)Nc1ccc([N+](=O)[O-])cc1	0.52
O=C(NCCNc1ccc([N+](=O)[O-])cn1)NNC(=O)c1ccc([N+](=O)[O-])o1	-5.1*
O=C(CC1Sc2ccccc2NC1=O)N/N=C/c1cccc2c1OCO2 (configuration not stated)	44
CC[n+]1c(/C=C2/C=C(C)CC(C)C2)sc2ccccc21 (configuration not stated)	-0.23
C/C(=C\C(=O)c1ccc(C)o1)Nc1ccc(Nc2ccccc2)cc1	-2
O=C(/C=C/c1cn(-c2ccccc2)nc1-c1cccs1)NC1CCC(O)CC1 (configuration not stated)	80
CN1CCN(Cc2ccc(O)c3ncccc23)CC1	-4.8*
COc1cccc(CCNC(=O)OCCCCc2ccc([N+](=O)[O-])cc2)c1	-0.23
COc1ccc(C2C(C(=O)/C=C/c3ccccc3)=C(O)C(=O)N2CCO)cc1 (configuration not stated)	-3.9*
N#Cc1cnc(SCc2cc(=O)n3ccccc3n2)nc1N	0.14
CN1C(=O)NC(=O)/C(=C\C=C\c2ccco2)C1=O	-0.49
SMILES	CapD inh
C=CCN1C(=O)NC(=O)/C(=C/C=C/c2ccccc2)C1=O	-0.42
Cc1nc(NC(=O)CSc2ccccc2)sc1-c1ccccc1	0.54
CCN1C(=O)/C(=C\c2ccco2)C(C(=O)OC)=C1C	-0.87
O=S(=O)(NCCc1cccc(Cl)c1)c1c(F)cccc1F	-0.79
CC(C)n1cc(-c2ccc(C(=O)N3CCc4ccccc4C3)cn2)cn1	-0.34
O=C1C(=O)N(Cc2cccc(Cl)c2)C(=O)N1Cc1cccc(Cl)c1	-0.33
Cc1cc(C)nc(OC(Cc2ccncc2)c2ccccc2)n1 (configuration not stated)	-0.32
O=C(CCSc1ccccc1)NCc1cccnc1	-0.22
CN(CCO)c1cc(N2CCCCCC2)c2nonc2c1[N+](=O)[O-]	-2.7
CC1CC(C)CN(S(=O)(=O)c2ccc3c(c2)C(=O)c2cc(S(=O)(=O)N4CC(C)CC(C)C4)ccc2-3)C1 (configuration not stated)	-0.33
CCNC1(c2nnnn2-c2cccc(Cl)c2)CCC(C)CC1 (configuration not stated)	-0.35
O=C1/C(=C/c2cc([N+](=O)[O-])cc(Br)c2O)SC(=S)N1c1ccc([N+](=O)[O-])cc1	-0.13
CCc1c(C)[nH]c(N)nc1=S	-4.4*
COc1ccc(SCCC(=O)NCc2ccncc2)cc1	-2.1*
O=c1cc(CSc2n[nH]c(-c3ccccc3)n2)c2ccc(O)cc2o1	2.5
N#Cc1ccc(SCCO)c([N+](=O)[O-])c1	0
Cc1ccc(C2CC(=O)C3=C(C2)Nc2ccccc2NC3c2cccnc2)cc1 (configuration not stated)	-4*
COc1cnc(-c2ccccc2)nc1Sc1cccc(Cl)c1Cl	-0.3
CCN(c1ccccc1)c1cc(N(C)C)c2nonc2c1[N+](=O)[O-]	0.32
CNC1(c2nnnn2-c2cccc(Cl)c2)CCCC1	-0.27
CC(C)OCc1cc(CN2CCN(C)CC2)c(O)c2ncccc12	-0.98
Cc1nn(CC(=O)NCc2ccc3c(c2)OCO3)c(=O)c2c1sc1ccccc12	0.41
CN(C)/C=C/C=C1\CCc2ccccc2C1=O	-0.79
O=C(CSc1c[nH]c2ccccc12)N1N=C(c2cccs2)CC1c1ccc(F)cc1 (configuration not stated)	-0.45
CCN(CC)S(=O)(=O)c1ccc(C(=O)Nc2nccs2)cc1	1
SMILES	CapD inh
CC(C)CS(=O)(=O)C1=NN2C(=N)/C(=C\c3ccco3)C(=O)N=C2S1	-4.1*
O=C(CCC(=O)N1CCC(N(C2CC2)S(=O)(=O)c2cccc(C(F)(F)F)c2)CC1)NC1CC1	-0.47
O=C(/C=C/c1ccc(Cl)cc1)C1(O)CCCCC1	-1.5
O=C1CCCC2=C1C(c1ccc(Cl)cc1)Nc1ccccc1N2 (configuration not stated)	-2.6
Cc1cc(C)cc(N2C(=O)CSC23C(=O)Nc2ccccc23)c1 (configuration not stated)	-0.075
COc1ccc2c(c1C)CCC1=C(C)C(=O)CCC12C (configuration not stated)	-0.2
N#C/C(=C/c1ccc(-c2cccc(C(F)(F)F)c2)o1)c1ccc(C(=O)O)cc1	-2
N#C/C(=N\Nc1cc(C(F)(F)F)cc(C(F)(F)F)c1)C(=O)c1ccco1	-2.6
CCCCc1c(C)nc(N)[nH]c1=O	0.43
N#Cc1cc(C(F)(F)F)ccc1Sc1ccc(Br)cc1	-0.33
CN(C)/C=C/C(=O)c1cccc(C(F)(F)F)c1	-1.8
C/C(=N/O)C1C(=O)c2ccccc2C1=O	-4.3*
C/C(=C\C(=O)c1ccc(C)o1)Nc1ccc(F)c(C)c1	-2.4
O=C(NCc1ccc2c(c1)OCO2)C(F)(F)F	-0.35
COc1cccc(NC(N)=S)c1	0.13
CCc1ccc2c(c1)S(=O)(=O)C(C(F)(F)F)CO2 (configuration not stated)	-6.6*
